We go through 4 molecules from PubChem BioAssay (EPA / NIEHS).

Assay [1] is described as follows: ATG_GLI_CIS: Attagene CIS-FACTORIAL HepG2 Assay for human Zinc Finger Protein GLI1 (AID 2282945). The settings on record: HepG2, Attagene cis-factorial reporter mRNA, GLI element; actives raise or lower the signal. The essentials:
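Transiently transfected HepG2 cells report endogenous transcription factor activity via cis-element-driven reporter units. After 24 h compound exposure, reporter mRNA was measured by RT-PCR with capillary electrophoresis; bidirectional fitting against DMSO baseline.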

Assay [2] can be described thus: ATG_GRE_CIS: Attagene CIS-FACTORIAL HepG2 Assay for human Glucocorticoid Response Elements (GRE) (AID 2282947). The settings on record: HepG2 GRE cis-reporter, Attagene multiplex mRNA; actives raise or lower the signal. A digest of the protocol:
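Endogenous transcription factor activity is read through cis-element reporter constructs transiently transfected into HepG2 cells. After 24 h treatment, labelled RT-PCR products are resolved by capillary electrophoresis; DMSO sets baseline for bidirectional curve fitting.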

Assay [3] in a line: ATG_ISRE_CIS: Attagene CIS-FACTORIAL HepG2 Assay for human Interferon Regulatory Factor 1 (IRF1) binding to an Interferon-Stimulated Response Element (ISRE) (AID 2282948). The settings on record: HepG2 ISRE cis-reporter (Attagene), mRNA transcription readout; actives raise or lower the signal. A digest of the protocol:
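Transfected HepG2 (multiple reporter transcription units, cis elements) dosed 24 h. RNA → oligo(dT) RT → PCR → 6-FAM primer extension → HpaI → CE. DMSO = negative control/baseline.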

A short description of assay [4]: ATG_M_32_CIS: Attagene CIS-FACTORIAL HepG2 Assay for M32 Transcription Factor (Internal Marker) (AID 2282949).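 Also: background control marker of the multiplexed CIS panel rather than a real target.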 The note with it: HepG2 Attagene cis-factorial M32 reporter, mRNA; actives raise or lower the signal. The essentials:
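Internal background marker read-out: RT-PCR/capillary electrophoresis fluorescence of reporter transcripts from transiently transfected HepG2 cells after 24 h chemical exposure. Activity fitted bidirectionally relative to DMSO negative control.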

The nature of assay [5]: ATG_M_06_CIS: Attagene CIS-FACTORIAL HepG2 Assay for M06 Transcription Factor (Internal Marker) (AID 2282950). The settings on record: HepG2 Attagene CIS-FACTORIAL M06 internal marker reporter; actives raise or lower the signal. A digest of the protocol:
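Read-out is fluorescence of labelled reporter cDNA fragments resolved by capillary electrophoresis after RT-PCR. Cells: HepG2 carrying transfected cis-promoter reporter units, treated 24 h. Gain or loss of signal fitted relative to DMSO.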

In assay [6] the target is Hypoxia-inducible factor 1-alpha (Homo sapiens) (UniProt Q16665). Briefly: ATG_HIF1a_CIS: Attagene CIS-FACTORIAL HepG2 Assay for human Hypoxia Inducible Factor 1 (HIF1A) (AID 2282951). The settings on record: HepG2 Attagene cis-factorial HIF1a reporter transcription; actives raise or lower the signal. A digest of the protocol:
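In this multiplexed cell assay, HepG2 cells bearing transfected cis reporters are dosed for 24 h and reporter mRNA is read by RT-PCR plus capillary electrophoresis; signal increases and decreases are both scored against DMSO.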

In assay [7] the target is Hepatocyte nuclear factor 6 (Homo sapiens) (UniProt Q9UBC0). Briefly: ATG_HNF6_CIS: Attagene CIS-FACTORIAL HepG2 Assay for human Hepatocyte Nuclear Factor 6 (HNF6) (AID 2282952). The note with it: HepG2 Attagene cis-factorial HNF6 reporter transcription; actives raise or lower the signal. The essentials: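 HepG2 cells transiently transfected with cis-element-driven multiple reporter transcription units, dosed 24 h; reporter mRNA quantified by RT-PCR, FAM primer extension, HpaI digestion and capillary electrophoresis; bidirectional fit versus DMSO baseline.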
Sequence of Hepatocyte nuclear factor 6 (Homo sapiens) (Q9UBC0 whole entry, looked up): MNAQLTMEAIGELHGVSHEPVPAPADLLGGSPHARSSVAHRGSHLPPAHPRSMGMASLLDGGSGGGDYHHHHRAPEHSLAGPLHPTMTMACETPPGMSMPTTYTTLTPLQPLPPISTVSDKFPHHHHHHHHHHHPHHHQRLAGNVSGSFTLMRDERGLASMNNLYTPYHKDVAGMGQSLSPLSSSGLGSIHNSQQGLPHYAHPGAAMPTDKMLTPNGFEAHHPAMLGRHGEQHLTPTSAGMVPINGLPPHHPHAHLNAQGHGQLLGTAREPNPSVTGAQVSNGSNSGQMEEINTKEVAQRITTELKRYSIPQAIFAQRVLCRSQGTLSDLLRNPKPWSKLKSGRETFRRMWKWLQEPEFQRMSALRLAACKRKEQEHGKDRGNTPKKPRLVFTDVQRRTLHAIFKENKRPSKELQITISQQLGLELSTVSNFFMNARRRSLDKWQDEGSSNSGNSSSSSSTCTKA

Assay [8] addresses Heat shock factor protein 1 (Homo sapiens) (UniProt Q00613). Briefly: ATG_HSE_CIS: Attagene CIS-FACTORIAL HepG2 Assay for human Heat Shock Transcription Factor 1 (HSE) (AID 2282953). The settings on record: HepG2 HSE cis-reporter, Attagene RNA transcription; actives raise or lower the signal. The essentials: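 HepG2, transient MRTU transfection, cis-promoter reporters (endogenous TF activity). 24 h compound. RNA → oligo(dT) RT → PCR → 6-FAM primer extension → HpaI cut → CE. Bidirectional fit vs DMSO.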

Assay [9] in a line: ATG_PBREM_CIS: Attagene CIS-FACTORIAL HepG2 Assay for human Phenobarbital-responsive Enhancer Module (PBREM) (AID 2282955). The settings on record: HepG2 PBREM cis-reporter, Attagene multiplexed transcription; actives raise or lower the signal. The essentials:
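After a 24 h incubation with test chemical, transfected HepG2 cells yield total RNA; reporter-specific RT-PCR products are fluorescently labelled, HpaI-digested and resolved by capillary electrophoresis against ROX size standards.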

Assay [10] can be described thus: ATG_PXRE_CIS: Attagene CIS-FACTORIAL HepG2 Assay for human Pregnane X Receptor Element (PXRE) (AID 2282957). The settings on record: HepG2 Attagene CIS-FACTORIAL PXRE reporter, mRNA; actives raise or lower the signal. A digest of the protocol: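 HepG2 cells transiently transfected with cis-regulated multiple reporter transcription units; endogenous factor activity measured as reporter mRNA 24 h after dosing. RT-PCR, fluorescent primer extension, HpaI digestion, capillary electrophoresis; bidirectional fit versus DMSO baseline.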

A short description of assay [11]: ATG_RORE_CIS: Attagene CIS-FACTORIAL HepG2 Assay for human RAR-related Orphan Receptor Element (RORE) (AID 2282959). The settings on record: HepG2 Attagene cis-factorial RORE reporter, mRNA; actives raise or lower the signal. A digest of the protocol:
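Fluorescence intensity of reporter-specific cDNA fragments, separated by capillary electrophoresis, gives the signal. Source: HepG2 liver cells transiently transfected with cis-element reporters and exposed 24 h; DMSO-normalized bidirectional fit.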

Assay [12] can be described thus: ATG_Sox_CIS: Attagene CIS-FACTORIAL HepG2 Assay for human SRY-box transcription factor (SOX) (AID 2282960). The settings on record: HepG2 Attagene cis-factorial SOX reporter, mRNA; actives raise or lower the signal. The essentials: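 After 24 h of chemical treatment, transfected HepG2 reporter cells are lysed for total RNA. Transcript levels come from RT-PCR with labelled primer extension and capillary electrophoresis, analysed bidirectionally versus DMSO.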

For assay [13], the target named is Transcription factor Sp1 (Homo sapiens) (UniProt P08047). Put plainly: ATG_Sp1_CIS: Attagene CIS-FACTORIAL HepG2 Assay for human Specificity Protein 1 (Sp1) (AID 2282961). The settings on record: HepG2 Sp1 cis-reporter transcription, actives raise or lower the signal. The essentials: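 Sp1-driven reporter mRNA, read as capillary electrophoresis fluorescence after RT-PCR, in transiently transfected HepG2 cells dosed for 24 h; signal change in either direction relative to DMSO.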
Sequence of Transcription factor Sp1 (Homo sapiens) (P08047 whole entry, looked up): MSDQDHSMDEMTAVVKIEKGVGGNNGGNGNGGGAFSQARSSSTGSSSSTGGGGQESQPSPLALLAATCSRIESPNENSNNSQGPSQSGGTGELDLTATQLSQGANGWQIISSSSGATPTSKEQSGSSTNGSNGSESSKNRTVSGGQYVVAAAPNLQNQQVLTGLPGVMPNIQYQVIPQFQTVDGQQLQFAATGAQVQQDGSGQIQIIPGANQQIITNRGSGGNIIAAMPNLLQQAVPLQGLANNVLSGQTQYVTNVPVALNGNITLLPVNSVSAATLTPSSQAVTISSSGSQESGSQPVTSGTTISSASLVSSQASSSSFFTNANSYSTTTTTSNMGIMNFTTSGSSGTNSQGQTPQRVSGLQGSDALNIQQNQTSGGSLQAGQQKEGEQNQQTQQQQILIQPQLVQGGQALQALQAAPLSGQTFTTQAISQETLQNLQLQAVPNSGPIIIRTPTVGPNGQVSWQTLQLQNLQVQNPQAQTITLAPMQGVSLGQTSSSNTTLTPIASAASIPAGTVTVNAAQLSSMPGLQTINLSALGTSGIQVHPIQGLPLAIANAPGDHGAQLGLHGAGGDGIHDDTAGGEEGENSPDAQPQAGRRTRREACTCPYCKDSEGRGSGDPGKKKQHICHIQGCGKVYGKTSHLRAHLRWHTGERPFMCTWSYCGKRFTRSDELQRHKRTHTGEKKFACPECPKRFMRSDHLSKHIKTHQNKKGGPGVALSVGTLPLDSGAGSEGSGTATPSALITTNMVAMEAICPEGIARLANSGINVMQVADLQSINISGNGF

Assay [14] in a line: ATG_SREBP_CIS: Attagene CIS-FACTORIAL HepG2 Assay for human Sterol Regulatory Element Binding (SREBP) (AID 2282962). The settings on record: HepG2 Attagene cis-factorial SREBP reporter, mRNA; actives raise or lower the signal. A digest of the protocol:
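Transfected HepG2 (cis-regulated reporter library, endogenous TFs) → compound 24 h → total RNA → oligo(dT) RT → reporter-specific PCR → FAM primer extension, HpaI cut → CE fluorescence. Fit bidirectional vs DMSO.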

The target of assay [15] is Signal transducer and activator of transcription 3 (Homo sapiens) (UniProt P40763). Put plainly: ATG_STAT3_CIS: Attagene CIS-FACTORIAL HepG2 Assay for human Signal Transducer and Activator of Transcription 3 (STAT3) (AID 2282963). The note with it: HepG2, Attagene cis-factorial STAT3 reporter transcription; actives raise or lower the signal. A digest of the protocol: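 Values derive from bidirectional fits relative to DMSO of reporter mRNA levels, measured by RT-PCR with capillary electrophoresis, in HepG2 cells carrying transiently transfected cis-regulated reporter units and exposed 24 h.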
Sequence of Signal transducer and activator of transcription 3 (Homo sapiens) (P40763 whole entry, looked up): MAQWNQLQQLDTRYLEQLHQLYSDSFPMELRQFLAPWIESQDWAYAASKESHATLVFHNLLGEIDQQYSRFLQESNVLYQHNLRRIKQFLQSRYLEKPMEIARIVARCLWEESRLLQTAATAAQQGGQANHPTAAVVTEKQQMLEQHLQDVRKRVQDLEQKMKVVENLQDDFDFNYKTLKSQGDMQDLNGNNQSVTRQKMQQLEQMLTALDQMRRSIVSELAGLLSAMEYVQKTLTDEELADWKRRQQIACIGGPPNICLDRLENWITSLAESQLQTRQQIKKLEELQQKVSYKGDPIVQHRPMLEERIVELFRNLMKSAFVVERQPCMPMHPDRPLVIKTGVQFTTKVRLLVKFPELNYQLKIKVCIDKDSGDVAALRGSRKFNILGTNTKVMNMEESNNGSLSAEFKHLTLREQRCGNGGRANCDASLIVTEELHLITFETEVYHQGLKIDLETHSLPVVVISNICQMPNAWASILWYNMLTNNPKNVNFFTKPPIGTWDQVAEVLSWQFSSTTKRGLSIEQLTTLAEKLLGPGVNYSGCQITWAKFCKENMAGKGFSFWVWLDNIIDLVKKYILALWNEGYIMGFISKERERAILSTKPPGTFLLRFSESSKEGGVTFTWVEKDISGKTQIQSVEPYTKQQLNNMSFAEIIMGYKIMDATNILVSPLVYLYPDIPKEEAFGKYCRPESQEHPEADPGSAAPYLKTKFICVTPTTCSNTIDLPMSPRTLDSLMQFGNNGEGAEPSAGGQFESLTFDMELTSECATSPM

Assay [16] deals with Paired box protein Pax-6 (Homo sapiens) (UniProt P26367). Put plainly: ATG_Pax6_CIS: Attagene CIS-FACTORIAL HepG2 Assay for human Paired Box 6 (PAX6) (AID 2282956). The settings on record: HepG2 CIS-FACTORIAL PAX6 reporter transcription, RNA readout; actives raise or lower the signal. A digest of the protocol: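 Transient MRTU transfection of HepG2 → compound exposure 24 h → TriZol RNA, oligo(dT) RT → PCR, 6-FAM primer extension, HpaI cut → capillary electrophoresis; activity fitted both directions against DMSO.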
Sequence of Paired box protein Pax-6 (Homo sapiens) (P26367 whole entry, looked up): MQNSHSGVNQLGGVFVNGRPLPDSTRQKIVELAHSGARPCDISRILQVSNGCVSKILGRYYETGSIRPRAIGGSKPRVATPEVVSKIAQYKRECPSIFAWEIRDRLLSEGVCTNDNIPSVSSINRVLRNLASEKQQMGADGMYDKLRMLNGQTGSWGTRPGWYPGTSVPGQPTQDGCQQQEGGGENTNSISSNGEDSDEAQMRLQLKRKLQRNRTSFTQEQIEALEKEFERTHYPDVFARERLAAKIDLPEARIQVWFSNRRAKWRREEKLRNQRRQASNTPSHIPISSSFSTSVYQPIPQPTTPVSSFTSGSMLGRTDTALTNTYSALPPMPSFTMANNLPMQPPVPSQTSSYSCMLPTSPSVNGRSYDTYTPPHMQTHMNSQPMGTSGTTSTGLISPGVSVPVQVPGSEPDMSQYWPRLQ

A short description of assay [17]: ATG_TA_CIS: Attagene CIS-FACTORIAL HepG2 Assay for human TA Basal Promoter (AID 2282964). The note with it: HepG2 Attagene CIS-factorial TA basal promoter reporter; actives raise or lower the signal. A digest of the protocol: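 Read-out: fluorescent reporter-transcript fragments resolved by capillary electrophoresis after RT-PCR and HpaI digestion. Source: HepG2 cells carrying transiently transfected multi-reporter cis constructs, treated 24 h. Endpoint fitted bidirectionally relative to DMSO.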

Assay [18] can be described thus: ATG_MRE_CIS: Attagene CIS-FACTORIAL HepG2 Assay for human Metal Responsive Element (MRE) (AID 2282954). The note with it: HepG2 MRE cis-reporter transcription, Attagene multiplex; actives raise or lower the signal. The essentials:
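Fluorescent reporter fragments separated by capillary electrophoresis give mRNA induction for the MRE unit after 24 h treatment of transfected HepG2 cells. Endogenous transcription-factor activity is read; DMSO serves as negative control and baseline.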

Assay [19] in a line: ATG_PPRE_CIS: Attagene CIS-FACTORIAL HepG2 Assay for human Peroxisome Proliferator-activated Response Element (PPRE) (AID 2282958). The note with it: HepG2 PPRE cis-element reporter, Attagene transcription factor profiling; actives raise or lower the signal. The essentials:
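Multiplexed reporter transcription units under cis-regulatory promoters were transfected into HepG2 cells to capture endogenous factor activity. A 24 h incubation preceded RNA isolation and fluorescent RT-PCR fragment analysis.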

The structures appear in SMILES notation. Activity calls are given as the source filed them. The calls were made as follows: active = hit-call score of the fitted dose curve at least 0.9, where 1 is the maximum; inactive = score below 0.9.

Sequence of Heat shock factor protein 1 (Homo sapiens) (Q00613 whole entry, looked up): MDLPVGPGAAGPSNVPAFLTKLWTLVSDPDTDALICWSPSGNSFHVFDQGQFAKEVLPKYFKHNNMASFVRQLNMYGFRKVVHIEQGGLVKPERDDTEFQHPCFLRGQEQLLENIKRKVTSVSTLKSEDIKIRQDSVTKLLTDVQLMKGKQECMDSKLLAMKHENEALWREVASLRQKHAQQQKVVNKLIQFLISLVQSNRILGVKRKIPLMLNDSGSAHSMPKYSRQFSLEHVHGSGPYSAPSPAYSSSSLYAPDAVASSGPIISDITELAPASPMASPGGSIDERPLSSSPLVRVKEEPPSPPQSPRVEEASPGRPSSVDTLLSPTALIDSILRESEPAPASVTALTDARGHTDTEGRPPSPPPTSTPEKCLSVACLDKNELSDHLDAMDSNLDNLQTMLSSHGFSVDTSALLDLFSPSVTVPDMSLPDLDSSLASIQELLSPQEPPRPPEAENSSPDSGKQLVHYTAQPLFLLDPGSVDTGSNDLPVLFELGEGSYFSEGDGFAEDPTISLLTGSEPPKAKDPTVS
Sequence of Hypoxia-inducible factor 1-alpha (Homo sapiens) (Q16665 whole entry, looked up): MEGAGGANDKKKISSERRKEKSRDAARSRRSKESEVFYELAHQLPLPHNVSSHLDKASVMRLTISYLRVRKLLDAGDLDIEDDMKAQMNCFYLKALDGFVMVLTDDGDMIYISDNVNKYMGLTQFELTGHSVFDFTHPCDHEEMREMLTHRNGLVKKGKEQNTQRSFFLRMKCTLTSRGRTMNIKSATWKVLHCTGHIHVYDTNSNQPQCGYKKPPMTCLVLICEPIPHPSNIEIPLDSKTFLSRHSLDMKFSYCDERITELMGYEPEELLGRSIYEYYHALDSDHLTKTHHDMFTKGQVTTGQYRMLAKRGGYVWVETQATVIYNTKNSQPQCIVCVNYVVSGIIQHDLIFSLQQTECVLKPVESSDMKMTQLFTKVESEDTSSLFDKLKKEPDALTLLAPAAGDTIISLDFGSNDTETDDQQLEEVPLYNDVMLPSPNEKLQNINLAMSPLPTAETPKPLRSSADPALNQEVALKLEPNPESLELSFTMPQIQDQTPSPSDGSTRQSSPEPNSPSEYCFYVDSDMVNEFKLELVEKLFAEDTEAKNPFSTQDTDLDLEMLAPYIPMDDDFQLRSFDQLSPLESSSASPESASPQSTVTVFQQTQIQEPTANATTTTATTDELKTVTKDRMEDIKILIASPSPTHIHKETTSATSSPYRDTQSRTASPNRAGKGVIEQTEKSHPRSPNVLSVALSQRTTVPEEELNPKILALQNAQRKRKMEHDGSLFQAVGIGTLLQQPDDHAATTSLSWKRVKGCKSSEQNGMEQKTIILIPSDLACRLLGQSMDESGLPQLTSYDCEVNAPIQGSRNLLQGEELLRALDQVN

As usually defined, the AC50 is the concentration giving half of the maximal activity seen. `c1ccc(Nc2cccc3ccccc23)cc1`: the AC50 in [1] is 54 µM (active); in [3], 24.8 µM (active); in assay [7], 51.8 µM (active); in assay [8] it was 53.8 µM (active); in [10], 8.67 µM (active); in [12] it was 48.1 µM (active). Also, the half-maximal activity concentration (AC50) in [13] is 47.1 µM (active); in assay [14], 60.4 µM (active). Moreover, the call in assay [2], in assay [4], in assay [5], in assay [6], in assay [9] and in [11] was inactive. In addition, the result in [15] was inactive.
Take `CCC(C)c1ccccc1` (centres undefined): the call in assay [1], in assay [2], in assay [3], in assay [4], in assay [5] and in assay [6] was inactive. For the same molecule, the result in assay [7], in assay [8], in [16], in assay [10], in assay [11] and in assay [12] was inactive. The result in assay [13], in assay [14], in [15] and in assay [17] was inactive.
For `NC(=O)Nc1ccccc1`, the result in [1], in assay [2], in [3], in assay [4], in [5] and in assay [6] was inactive. Moreover, the molecule was called inactive in [7], in assay [8], in assay [9], in assay [16], in assay [10] and in assay [12]. Besides, the molecule was classed as inactive in [13], in assay [14], in [15] and in assay [17].
For the molecule `CCC(=O)C1CC(C(C)C)CC=C1C` (centres undefined), the result in [1], in assay [2], in [3], in assay [4], in [6] and in assay [7] was inactive. For the same molecule, the result in assay [8], in [18], in assay [9], in assay [16], in assay [19] and in [11] was inactive. Moreover, the molecule was classed as inactive in assay [12], in assay [13], in assay [14], in [15] and in assay [17].
